Rows were chosen to be rich in hits. Some 4.1% of all compounds tested hit in one or more screens of this group.
MBD2 DNA inh: inhibitors of MBD2 binding to methylated DNA, primary screen, biochemical, TR-FRET, DNA-binding domain, human; MBD2 binding to methylated oligonucleotide; inhibition, % at 4.4 µM; 0.31% of 370,000 active; AID 686964, 2013; in the data active = inhibition above about 13%
UHRF1 MBD2 ctr: UHRF1 methylated DNA binding inhibitors, primary screen, counter-screen for MBD2 inhibitor project, biochemical, TR-FRET, human UHRF1, single concentration. 0.75% of 370,000 active. E3 ubiquitin-protein ligase UHRF1 (Homo sapiens), Q96T88. inhibition, % at 4.4 µM. UHRF1 binding to methylated oligo. AID 687016, 2013; in the data active = inhibition above about 21%;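 also: UHRF1 SRA domain binding a hemimethylated CpG hairpin DNA probe; 0% = median of test compound wells and 100% = reference inhibitor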
rCAG binder: binders of r(CAG) RNA repeats, primary screen, biochemical, fluorescence; r(CAG) RNA repeat, TO-PRO-1 dye displacement fluorescence; inhibition, % at 3 µM; 1.3% of 370,000 active; AID 651821, 2012;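 active = inhibition above the plate cutoff, the mean of all test compounds on that plate plus 3 SD, cut at about 35% in these data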;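 also: 0% = DMSO alone and 100% = 100 µM mitoxantrone as full dye displacement; higher means more dye released from RNA so lower well fluorescence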
ABHD5-PLIN5 inh: ABHD5-PLIN5 interaction inhibitors, primary screen, cell lysate, split luciferase complementation, luminescence; Split G. princeps luciferase complementation, 4 h; inhibition, % at 4 µM; 0.78% of 360,000 active; AID 602281, 2012;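 active = inhibition above the mean inhibition across every tested compound plus 3 SD, cut at about 22% in these data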;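 also: 0% = DMSO only wells and the 100% control is not disclosed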
PRMT1 FP inh: PRMT1 methyltransferase inhibitors, primary screen, biochemical, fluorescence polarization; Protein arginine N-methyltransferase 1 (Homo sapiens), Q99873; recombinant PRMT1, activity-based probe fluorescence polarization; inhibition, % at 2.79 µM; 1.3% of 370,000 active;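 active = inhibition above about 21% made by adding two undisclosed values, limit read from the data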
LEDGF integ inh: blockers of LEDGF/p75-dependent integrase strand transfer – biochemical, TR-FRET, high throughput, primary screen; TR-FRET IN-LEDGF/p75 DNA integration, Eu/Cy5; inhibition, % at 3.7 µM; 0.64% of 370,000 active; AID 743269, 2014;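 active = inhibition above the screen-wide mean plus 3 SD, cut at about 13% in these data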;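 also: signal is the Cy5 over europium emission ratio at 671 and 618 nm; 0% = plate median of compound wells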
rCAG binder conf: small molecules binding CAG repeat RNA – biochemical, fluorescence, confirmation; r(CAG) RNA repeat, TO-PRO-1 dye displacement fluorescence; inhibition, % at 3 µM; shares compounds with rCAG binder; 70% of 4,300 active;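 active = inhibition above a per-plate cutoff, the mean inhibition of sample wells plus 3 SD, cut at about 35% in these data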;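 also: loss of TO-PRO-1 fluorescence as compound displaces dye from 1x1 AA loop RNA; 0% = DMSO only wells and 100% = 100 µM mitoxantrone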
dCAG dye counter: displacement of TO-PRO-1 from CAG DNA duplex, counter-screen for rCAG RNA repeat binder project, biochemical, fluorescence, TO-PRO-1 dye, d(CAG) DNA oligo; shares compounds with rCAG binder; d(CAG) DNA oligo TO-PRO-1 dye displacement; inhibition, % at 3 µM; 94% of 4,300 active;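 active = inhibition above its plate's cutoff, the mean test-well inhibition plus 3 SD, cut at about 4.8% in these data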;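 also: 0% = DNA dye mix with DMSO and 100% = 100 µM mitoxantrone; hits displace the dye from DNA and so lower well fluorescence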
dCAG dye DR: inhibitors of DNA CAG/GTC TO-PRO-1 complex, dose response, counter-screen for rCAG RNA repeat binder project, biochemical, fluorescence, TO-PRO-1 dye. 20% of 250 active. shares compounds with rCAG binder. AID 686960, 2013. DNA CAG/GTC duplex TO-PRO-1 dye displacement fluorescence. IC50, µM; in the data active = IC50 below about 10 µM
An asterisk follows results filed as active; · = no result given; ! = not confirmed by another sample.

SMILES | MBD2 DNA inh | UHRF1 MBD2 ctr | rCAG binder | ABHD5-PLIN5 inh | PRMT1 FP inh | LEDGF integ inh | rCAG binder conf | dCAG dye counter | others
COc1ccc(CN(C)S(=O)(=O)c2nnc(NC(=O)c3cccc(C)c3)s2)cc1OC | 0.2 | 0.4 | 66.9* | -1.7 | 0.4 | -1.5 | 52.9* | 16.6*
O=C(N/N=C/c1cccn1-c1ccc(O)cc1)c1cccc2ccccc12 | -3.1 | -2.7 | 8.0 | -1.7 | 5.4 | -3.5 | · | ·
COc1ccccc1NS(=O)(=O)c1ccc(C)c(NS(=O)(=O)c2cc(C(=O)O)cc(C)c2C)c1 | 9.5 | 2.7 | 42.5* | 4.4 | 5.4 | -2.3 | 20.4 | 7.3*
CC(C)(C)c1ccc(S(=O)(=O)N2CCC(C(=O)NCC3COCCO3)CC2)cc1 (configuration not stated) | 9.6 | -0.2 | 1.5 | · | 9.2 | -0.7 | · | ·
CC(C)=C1C(=O)NN(c2ccc(C)c(Cl)c2)C1=O | -2.1 | -0.6 | 93.6* | 6.9 | 16.0 | 2.4 | 22.9 | 8.1*
CCC(=O)Nc1ccc2nc3c(=O)[nH]c(=S)[nH]c3nc2c1 | -2.5 | 2.4 | 11.7 | 2.8 | 14.2 | -2.8 | · | ·
Nc1nc(Cl)nc2c1ncn2[C@@H]1O[C@H](CO)[C@@H](O)[C@@H]1F | -0.5 | -0.4 | 0.7 | · | 1.3 | 0.2 | · | ·
CCc1ccc(-c2csc3ncn(Cc4ccc(C(=O)O)cc4)c(=O)c23)cc1 | -0.4 | 0.1 | 34.8* | 5.1 | -1.8 | 2.8 | 29.2 | 7.7*
CC(C)(C)OC(=O)NC1CCN(c2nc(-c3ccc(Br)cc3)cs2)CC1 | -2.0 | -0.3 | · | · | 1.9 | -2.6 | · | ·
Oc1ccc(/C=N/N2CCN(C3c4ccccc4-c4ccccc43)CC2)cc1 | 6.0 | 1.6 | -1.8 | -4.5 | -1.5 | 0.3 | · | ·
Cc1nc(NC2CCCC2)c2nnn(Cc3ccccc3)c2n1 | -0.7 | 0.3 | 0.8 | · | -4.6 | -0.3 | · | ·
CCc1ccc([C@@H]2CC=C(C(=O)O)[C@H](c3cccc(Cl)c3)N2S(=O)(=O)c2ccc(C)cc2)cc1 | -1.6 | 2.9 | 81.6* | -1.8 | 4.1 | 1.0 | 76.1* | 35.5*
CC(Oc1ccc(Br)cc1)C(=O)Nc1ccc(S(=O)(=O)Nc2nccs2)cc1 (configuration not stated) | 3.6 | 0.5 | 51.8* | 0.4 | -2.5 | 1.8 | 33.5 | 9.4*
Cc1ccc(/C=N/NC(=O)NC2CCCCC2)o1 | -3.3 | 1.2 | 0.0 | 3.6 | 3.2 | -4.4 | · | ·
O=C1NC(c2ccc(Cl)c([N+](=O)[O-])c2)Nc2ccccc21 (configuration not stated) | -1.6 | 2.0 | 1.6 | 2.1 | -3.2 | 1.2 | · | ·
CCC1=C(C)CN(C(=O)NCCc2ccc(S(=O)(=O)NC(=O)NC3CCC(C)CC3)cc2)C1=O (configuration not stated) | 6.3 | -1.2 | 41.6* | 7.2 | -1.0 | -0.5 | 32.8 | 5.0*
Cc1ccc(-c2nc(C3CCCN(S(=O)(=O)c4ccccc4)C3)no2)cc1 (configuration not stated) | -0.9 | 3.0 | 1.1 | · | 0.5 | 1.5 | · | ·
CC(C)c1[nH]nc2c1C(c1ccc(F)cc1)N(Cc1ccccc1)C2=O (configuration not stated) | -0.1 | -2.9 | 1.8 | · | -0.1 | -10.8 | · | ·
COc1ccc(/C=C2/C(=O)N(c3nc4ccccc4s3)N=C2CSc2ccc(Cl)cc2)cc1 | 0.8 | 0.0 | 71.0* | 13.1 | -0.9 | 0.1 | 71.8* | 51.5*
COCCSc1nnc(-c2cccnc2)n1Cc1ccccc1 | -2.3 | -0.1 | 0.7 | · | -0.1 | -4.4 | · | ·
